Test results: PubChem BioAssay

tested on: not listed separately; assay: small-molecule binders of probe aInhba, primary screen, biochemical, small-molecule microarray, 635/667 nm fluorescence (AID 1148); settings: higher = more signal;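 note: score merges 667nm spot fluorescence with signal-to-noise for antibody binding to printed compounds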

SMILES | composite z-score
C=CC[C@]1(C(=O)NCC(O)CO)N=C(c2ccc(OCCCO)cc2)O[C@H]1c1ccccc1CN=[N+]=[N-] (some centres undefined) | 0.249
C[C@]1(C(=O)NC2CC2)c2ccccc2C(=O)N(Cc2cc(F)cc(C(F)(F)F)c2)[C@H]1c1ccc(CO)cc1 | -0.242
CC(C)N1CC=CC23O[C@@H]4/C=C\CCCOC(=O)C4[C@H]2C(=O)N(C(C)CO)[C@@H]3C1=O (some centres undefined) | -0.176
CCOC(=O)C[C@H]1[C@H](OC(=O)c2ccccc2-c2ccccc2)[C@@H](NC(=O)CC(C)C)c2cc(OCCCO)ccc2N1C(=O)c1ccccc1 | -0.0178
CN(C)CCCCNC(=O)[C@H]1C[C@H]2C(=O)N[C@@H](CCCCN(C)C)C(=O)N2[C@H]1c1ccc(O)cc1 | -0.206
CC(CO)N1C(=O)[C@@H]2[C@H]3C(=O)OCC=C[C@H]3OC23C=CCN(c2ccc4ccccc4c2)C(=O)[C@@H]13 (some centres undefined) | -0.128
CC(C)N1C(=O)[C@@]2(Cc3ccccc31)c1ccccc1C(=O)N(Cc1ccccc1)[C@H]2c1ccc(CO)cc1 | -0.119
CCOC(=O)C1=CC[C@@H](c2ccccc2)N(S(=O)(=O)c2ccc(C)cc2)[C@@H]1C#N | -0.128
COc1ccc([Si](C)(C)[C@@H]2[C@@H](CC(=O)N(CCO)Cc3ccccc3)O[C@]3(C(=O)N(Cc4cccc(I)c4)c4ccccc43)[C@H]2C)cc1 | -0.0405
CO[C@H]1O[C@H](CO)[C@@H](OC(=O)CCc2ccccc2)[C@@H]2OC(=O)[C@@H](Cc3ccc4ccccc4c3)C/C=C/C[C@H](Cc3ccc4ccccc4c3)C(=O)O[C@@H]12 | -0.13
O=C1O[C@H](c2ccccc2)[C@H](c2ccccc2)N2[C@H]1[C@@H](C(=O)O)[C@]1(C(=O)Nc3ccccc31)[C@H]2c1ccc(OCCO)cc1 | -0.0468
O=C1c2ccccc2[C@@]2(Cc3ccccc3N(CC(F)(F)F)C2=O)[C@H](c2ccc(CO)cc2)N1Cc1ccccc1 | -0.149
COCCCNC(=O)[C@@]1(Cc2ccccc2I)c2ccccc2C(=O)N(C2CCCCC2)[C@H]1c1ccc(CO)cc1 | 0.115
COCCOC(=O)N1C(=O)[C@@]2(c3cc(C#CC4(O)CCCCCC4)ccc31)[C@H](C(N)=O)[C@H]1C(=O)O[C@H](c3ccccc3)[C@H](c3ccccc3)N1[C@@H]2c1ccc(OCCO)cc1 | 0.201
CCCNC(=O)[C@@]1(Sc2ccc(C)cc2)CC(=O)N(Cc2cc(C(F)(F)F)cc(C(F)(F)F)c2)[C@@H]1c1ccc(CO)cc1 | -0.0963
C=C(CCCC)/C(=C/C[C@@H](OC(C)=O)c1cccc(OCCO)c1)c1cc(C(=O)OC)ccc1OC | -0.0645
Cc1cccc([C@H]2C[C@H]3C(Br)=C[C@@]2(CO)C(=O)[C@]32CO2)c1 | -0.128
CCCCN1CC=CC23O[C@@H]4/C=C\CCCOC(=O)C4[C@H]2C(=O)N(CCCCCCO)[C@@H]3C1=O (some centres undefined) | -0.154
C=CCNC(=O)[C@@H]1[C@H]2C(=O)O[C@H](c3ccccc3)[C@H](c3ccccc3)N2[C@H](c2ccc(OCCO)cc2)[C@@]12C(=O)N(C(=O)OCCOC)c1ccccc12 | 0.138
COc1ccc(C(=O)Nc2ccc(CN3C(=O)[C@]4(O[C@H](CC(=O)N(CCO)Cc5ccccc5)[C@@H]([Si](C)(C)c5ccc(OC)cc5)[C@@H]4C)c4ccccc43)cc2)cc1 | -0.128
COC(=O)Cn1c(C(=O)N(C)C)cc2c1C[C@H]1CN(C(=O)c3ccccc3)[C@@](Cc3ccccc3)(C(=O)OC)[C@@H]21 | 0.105
CO[C@H]1O[C@H](CO)[C@@H](OC(=O)Nc2cccc(F)c2)[C@H](OC(=O)Nc2ccc3c(c2)OCO3)[C@@H]1OC(=O)Nc1ccc2c(c1)OCO2 | 0.0471
COC(=O)[C@@]1(Cc2ccc(F)cc2)[C@H]2c3cc(C(=O)N(C)C)n(Cc4cccc5ccccc45)c3C[C@H]2CN1C(=O)c1ccccc1 | 0.115
CCOC(=O)C[C@H]1[C@H](OC(=O)Cc2ccc3c(c2)OCO3)[C@@H](NC(=O)CC(C)C)c2cc(OCCCO)ccc2N1C(=O)c1ccc2ccccc2n1 | -0.0331
O=C1O[C@H](c2ccccc2)[C@H](c2ccccc2)N2[C@H]1[C@@H](C(=O)N1CCN(c3ncccn3)CC1)[C@]1(C(=O)Nc3ccc(C#CC4(O)CCCCCC4)cc31)[C@H]2c1ccc(O)cc1 | 0.096
COC(=O)C[C@H]1O[C@]2(C(=O)N(C)c3ccccc32)[C@@H](C)[C@@H]1[Si](C)(C)c1ccccc1 | -0.204

biological target: Torsin-1A (Homo sapiens) (UniProt O14656); assay: torsin A binders from cell lysate, primary screen, small-molecule microarray, wild-type, 635/667 nm (AID 1149); settings: COS7 hTOR1A-WT lysate, 635 nm fluorescence, higher = more signal
Sequence (O14656 whole entry, looked up): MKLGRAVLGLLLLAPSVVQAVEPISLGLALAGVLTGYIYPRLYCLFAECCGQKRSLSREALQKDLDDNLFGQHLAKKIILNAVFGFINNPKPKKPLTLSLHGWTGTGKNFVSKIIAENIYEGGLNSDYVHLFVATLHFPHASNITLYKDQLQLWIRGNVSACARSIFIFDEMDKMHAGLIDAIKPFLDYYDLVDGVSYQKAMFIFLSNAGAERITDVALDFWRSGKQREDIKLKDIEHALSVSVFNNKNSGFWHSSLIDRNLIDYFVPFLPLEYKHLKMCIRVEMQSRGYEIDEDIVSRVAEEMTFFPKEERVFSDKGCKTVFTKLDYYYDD

SMILES | composite z-score
CCCC[C@@H](O)C1=C(C)Cn2c(=O)n(-c3ccccc3)c(=O)n2[C@H]1CO | 0.0705
CCOC(=O)C[C@H]1[C@H](OC(=O)c2cc3ccccc3oc2=O)[C@@H](NC(=O)Cc2ccc(OC)cc2)c2cc(OCCCO)ccc2N1C(=O)Cc1ccc(OC)cc1 | 0.332
COC(=O)C1=CC(CCCO)=CC(c2ccc(CN3CCCC3)cc2)N(C)C=C1C(=O)OC (centres undefined) | -1.01
CCOC(=O)C[C@H]1[C@H](OC(=O)c2ccc(-c3ccccc3)cc2)[C@@H](NC(=O)c2ccc(-c3ccccc3)cc2)c2cc(OCCCO)ccc2N1C(=O)c1ccccc1 | 0.134
COc1ccc(C(=O)Nc2cccc(CN3C(=O)[C@]4(O[C@H](CC(=O)N(CCO)Cc5ccccc5)[C@@H]([Si](C)(C)c5ccc(OC)cc5)[C@@H]4C)c4ccccc43)c2)cc1 | 0.0401
O=C(N1CCOCC1)[C@]1(CCS(=O)(=O)c2ccccc2)N=C(c2ccc(OCCCO)cc2)O[C@@H]1c1ccccc1 | 0.46
CC(C)c1ccc(NN2C(C(O)c3ccccc3)C=CC3C(=O)N(c4ccccc4)C(=O)C32)cc1 (centres undefined) | -0.388
COc1ccc([Si](C)(C)[C@H]2[C@H](CC(=O)N3CCC[C@H]3CO)O[C@@]3(C(=O)N(C)c4c(Br)cc(C)cc43)[C@@H]2C)cc1 | 2.05
COCCCNC(=O)[C@]1(Cc2ccccc2N=[N+]=[N-])N=C(c2ccc(OCCCO)cc2)O[C@@H]1c1ccccc1 | 0.303
[N-]=[N+]=NCc1ccccc1[C@H]1OC(c2ccc(OCCCO)cc2)=N[C@@]1(Cc1ccccc1N=[N+]=[N-])C(N)=O | 1.55
C=CC[C@]1(C(=O)NCC(O)CO)N=C(c2ccc(OCCCO)cc2)O[C@H]1c1ccccc1CN=[N+]=[N-] (some centres undefined) | 0.598
C[C@]1(C(=O)NC2CC2)c2ccccc2C(=O)N(Cc2cc(F)cc(C(F)(F)F)c2)[C@H]1c1ccc(CO)cc1 | -2.36
CC(C)N1CC=CC23O[C@@H]4/C=C\CCCOC(=O)C4[C@H]2C(=O)N(C(C)CO)[C@@H]3C1=O (some centres undefined) | -2.23
CCOC(=O)C[C@H]1[C@H](OC(=O)c2ccccc2-c2ccccc2)[C@@H](NC(=O)CC(C)C)c2cc(OCCCO)ccc2N1C(=O)c1ccccc1 | -0.278
CN(C)CCCCNC(=O)[C@H]1C[C@H]2C(=O)N[C@@H](CCCCN(C)C)C(=O)N2[C@H]1c1ccc(O)cc1 | 0.464
CC(CO)N1C(=O)[C@@H]2[C@H]3C(=O)OCC=C[C@H]3OC23C=CCN(c2ccc4ccccc4c2)C(=O)[C@@H]13 (some centres undefined) | -2.15
CC(C)N1C(=O)[C@@]2(Cc3ccccc31)c1ccccc1C(=O)N(Cc1ccccc1)[C@H]2c1ccc(CO)cc1 | 0.291

SMILES | composite z-score
CCOC(=O)C1=CC[C@@H](c2ccccc2)N(S(=O)(=O)c2ccc(C)cc2)[C@@H]1C#N | 0.0512
COc1ccc([Si](C)(C)[C@@H]2[C@@H](CC(=O)N(CCO)Cc3ccccc3)O[C@]3(C(=O)N(Cc4cccc(I)c4)c4ccccc43)[C@H]2C)cc1 | 0.48
CO[C@H]1O[C@H](CO)[C@@H](OC(=O)CCc2ccccc2)[C@@H]2OC(=O)[C@@H](Cc3ccc4ccccc4c3)C/C=C/C[C@H](Cc3ccc4ccccc4c3)C(=O)O[C@@H]12 | -1.32
O=C1O[C@H](c2ccccc2)[C@H](c2ccccc2)N2[C@H]1[C@@H](C(=O)O)[C@]1(C(=O)Nc3ccccc31)[C@H]2c1ccc(OCCO)cc1 | 0.658
O=C1c2ccccc2[C@@]2(Cc3ccccc3N(CC(F)(F)F)C2=O)[C@H](c2ccc(CO)cc2)N1Cc1ccccc1 | -0.118
COCCCNC(=O)[C@@]1(Cc2ccccc2I)c2ccccc2C(=O)N(C2CCCCC2)[C@H]1c1ccc(CO)cc1 | -0.0751
COCCOC(=O)N1C(=O)[C@@]2(c3cc(C#CC4(O)CCCCCC4)ccc31)[C@H](C(N)=O)[C@H]1C(=O)O[C@H](c3ccccc3)[C@H](c3ccccc3)N1[C@@H]2c1ccc(OCCO)cc1 | 0.838
CCCNC(=O)[C@@]1(Sc2ccc(C)cc2)CC(=O)N(Cc2cc(C(F)(F)F)cc(C(F)(F)F)c2)[C@@H]1c1ccc(CO)cc1 | -0.11
C=C(CCCC)/C(=C/C[C@@H](OC(C)=O)c1cccc(OCCO)c1)c1cc(C(=O)OC)ccc1OC | 0.146
Cc1cccc([C@H]2C[C@H]3C(Br)=C[C@@]2(CO)C(=O)[C@]32CO2)c1 | -1.59
CCCCN1CC=CC23O[C@@H]4/C=C\CCCOC(=O)C4[C@H]2C(=O)N(CCCCCCO)[C@@H]3C1=O (some centres undefined) | -1.63
C=CCNC(=O)[C@@H]1[C@H]2C(=O)O[C@H](c3ccccc3)[C@H](c3ccccc3)N2[C@H](c2ccc(OCCO)cc2)[C@@]12C(=O)N(C(=O)OCCOC)c1ccccc12 | 0.72
COc1ccc(C(=O)Nc2ccc(CN3C(=O)[C@]4(O[C@H](CC(=O)N(CCO)Cc5ccccc5)[C@@H]([Si](C)(C)c5ccc(OC)cc5)[C@@H]4C)c4ccccc43)cc2)cc1 | 0.689
COC(=O)Cn1c(C(=O)N(C)C)cc2c1C[C@H]1CN(C(=O)c3ccccc3)[C@@](Cc3ccccc3)(C(=O)OC)[C@@H]21 | 0.263
CO[C@H]1O[C@H](CO)[C@@H](OC(=O)Nc2cccc(F)c2)[C@H](OC(=O)Nc2ccc3c(c2)OCO3)[C@@H]1OC(=O)Nc1ccc2c(c1)OCO2 | 1.17
COC(=O)[C@@]1(Cc2ccc(F)cc2)[C@H]2c3cc(C(=O)N(C)C)n(Cc4cccc5ccccc45)c3C[C@H]2CN1C(=O)c1ccccc1 | 0.639
